Marburg entry inh – Marburg virus entry inhibition; 1.8% of 300,000 active; Potency, µM (series often up to 37.8 µM), without a hit: at the top dose activity change, negative = inhibition, actives largely listed as inhibitors; Marburg virus pseudotyped entry inhibition, cell reporter; calls by dose curve; tested in HEK293 cells; also: potency is read from the fitted curve at half-maximal effect
HCMV inh – blocks human cytomegalovirus replication; HFF cells, HCMV-luciferase reporter, 72 h; hits give low values; activity change, negative = inhibition, % at 57.5 µM; 4.5% of 410,000 active; AID 1259415; in the data active = activity change below about -60%; inconclusive = no clear call, values can overlap the other calls; inactive = above about -39%
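Compounds were evaluated in HFFs infected with an HCMV luciferase reporter virus (MOI 1 PFU/cell). Luciferase in lysates collected 72 h post infection served as the replication measure.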
HCV inhibitor – HCV inhibition. Huh7.5.1 HCVcc-Cre infection, luciferase reporter, 44 h. Potency, µM (top dose mostly 41.8 µM), for the others: top-dose activity change, negative = inhibition, hits mostly inhibitors. 3.4% of 340,000 active; active = well fitted inhibition curve with a large enough effect; inconclusive = small, poorly fitted or top-dose-only effect, or another doubt; inactive = no such curve, though single readings can be large or run the other way; also: potency is read from the fitted curve at half-maximal effect
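Cells seeded at 1,000/well and cultured 4 h, then compounds added followed by HCVcc-Cre virus (~0.5 moi). After 44 h further culture, luciferase substrate was added, plates held 15 min at room temperature, and luminescence read for 15 sec.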
Lassa entry inh – Lassa virus entry inhibition; Lassa virus pseudotype entry inhibition, cell reporter; Potency, µM (highest dose often 37.9 µM), for the others: top-dose activity change, negative = inhibition, hits mostly inhibitors; 1.2% of 300,000 active; AID 540256; calls by dose curve; tested in HEK293 cells; also: potency is read from the fitted curve at half-maximal effect; nearly all actives have a fitted effect of over 50% in size
FMDV inh – antivirals against foot and mouth disease virus; FMDV antiviral cell-based qHTS; Potency, µM (highest dose often 57.9 µM), for the others: at the highest dose activity change, negative = inhibition, most hits filed as inhibitors; 1.2% of 410,000 active; AID 1159524; calls by dose curve; tested in HEK293T cells; also: read-out not given here; potency is read from the fitted curve at half-maximal effect; nearly all actives have a fitted effect of over 45% in size
* marks the source's active call; other numbers are inactive results; ! = not active in a repeat; [ ] = another dose, or the depositor's remark. The list is not random: actives were taken first. Their share in the collection is about 7.9%. % is scaled to controls: 0 for no effect and ±100 for the full control effect.

How did CC(C)Oc1ccc(C(=O)Nc2ccc3c(c2)CCCN3C(=O)c2cccs2)cc1 do in these assays?
HCMV inh: -89*; Lassa entry inh: inconclusive; FMDV inh: 22µM*

How did CC(C)[C@@H](C(=O)N[C@@H](Cc1ccccc1)C(=O)O)N1C(=O)N2CCc3c([nH]c4ccccc34)[C@@]2(C)C1=O do in these assays?
HCMV inh: 11; HCV inhibitor: 2%; FMDV inh: -19%

How did Cc1ccc(CNC(=O)CCSCc2cccc(F)c2)cc1 do in these assays?
HCMV inh: -62*; HCV inhibitor: -6%; FMDV inh: -7%

What do the screens show for `CCN(CC)C(=O)Cn1c(=O)cc(C)c2c(C)nn(-c3ccc(C)cc3)c21`?
HCMV inh: 8; Lassa entry inh: inconclusive; FMDV inh: 1%

What do the screens show for `O=C(COC(=O)/C=C/c1ccc(Cl)cc1Cl)Nc1cccc(S(=O)(=O)NC2=NCCC2)c1`?
HCMV inh: -69*; FMDV inh: 0%

Results for COc1ccc(C2=NCC(=S)Nc3ccc(Cl)cc32)cc1Cl ?
HCMV inh: -63*; HCV inhibitor: -13%; FMDV inh: inconclusive

How did O=C(Cc1ccc(Cl)cc1)N/N=C/c1c(Cl)cccc1Cl do in these assays?
Marburg entry inh: -1%; HCMV inh: -8; HCV inhibitor: 5%; Lassa entry inh: inconclusive; FMDV inh: 15%

What do the screens show for `CS(=O)(=O)Nc1ccc([N+](=O)[O-])cc1Oc1ccccc1`?
Marburg entry inh: inconclusive; HCMV inh: 35; HCV inhibitor: 3%[8.37 µM]; Lassa entry inh: 0.016µM*!; FMDV inh: inconclusive

Results for CCC(=NCCN1CCCCC1)c1c(O)n(C)c(=O)n(C)c1=O ?
Marburg entry inh: -7%; HCMV inh: 18; HCV inhibitor: 15%; Lassa entry inh: 13%; FMDV inh: -1%

How did COc1ccc(NC(=O)Nc2nnc(N3CCCC3)s2)cc1 do in these assays?
Marburg entry inh: 1%[46.1 µM]; HCMV inh: 35; Lassa entry inh: -12%[46.1 µM]; FMDV inh: 26%

Results for CCC1COCCS(=O)(=O)N1Cc1ccccc1 (centres undefined) ?
HCMV inh: -21; HCV inhibitor: 0%; FMDV inh: -13%

What do the screens show for `CC(C)n1c(SCC(=O)c2ccc(F)cc2)nc2c(sc3ccccc32)c1=O`?
HCMV inh: 9; Lassa entry inh: 27%[46.1 µM]; FMDV inh: -12%

How did COc1ccc(C2CC(c3ccccc3)=NN2S(=O)(=O)c2ccccc2)cc1 (centres undefined) do in these assays?
HCMV inh: -40; HCV inhibitor: 13µM*; FMDV inh: -3%

What do the screens show for `O=c1c2ccccc2nc(/C=C/c2ccc([N+](=O)[O-])o2)n1CCCO`?
Marburg entry inh: 2µM*; HCMV inh: -108*; HCV inhibitor: 2.2µM*; Lassa entry inh: 4.5µM*; FMDV inh: inconclusive

How did CN(C(=O)COC(=O)c1cccc(S(=O)(=O)N2CCCCCC2)c1)C1CCS(=O)(=O)C1 (centres undefined) do in these assays?
Marburg entry inh: -26%; HCMV inh: 2; HCV inhibitor: -1%; Lassa entry inh: 1%; FMDV inh: -11%

How did CCN1/C(=C\C=C\C2=[N+](CC)c3ccccc3C2(C)C)C(C)(C)c2ccccc21 do in these assays?
Marburg entry inh: 0.71µM*; HCV inhibitor: 0.56µM*; Lassa entry inh: 0.79µM*; FMDV inh: 35µM*

How did C=C(C)C(=O)OC1(C(F)(F)F)Oc2cc(C)ccc2NC1=O (centres undefined) do in these assays?
Marburg entry inh: inconclusive; HCMV inh: -95*; HCV inhibitor: 8%; Lassa entry inh: -20%; FMDV inh: -29%

What do the screens show for `Clc1ccc(N2CCN(c3ncnc4c3nc3n4CCCC3)CC2)cc1`?
HCMV inh: -69*; Lassa entry inh: -18%[46.1 µM]; FMDV inh: inconclusive

Results for CC1=NC(=O)C(N=Nc2cccc(C(=O)O)c2)N1c1ccccc1 (centres undefined) ?
Marburg entry inh: 2.6µM*; HCMV inh: 96; HCV inhibitor: 18%; Lassa entry inh: 2.3µM*; FMDV inh: 8.9µM*

What do the screens show for `CCOC(=O)C1=C[C@@H](C(C)(C)C)N(S(=O)(=O)c2ccc(C)cc2)[C@H]1c1ccc(C)cc1`?
HCMV inh: -76*; FMDV inh: inconclusive

What do the screens show for `O=C(Nc1ccc(Cl)cc1)c1ccc2c(=O)n3c(nc2c1)CCCCC3`?
HCMV inh: -21; HCV inhibitor: inconclusive; FMDV inh: 0%

What do the screens show for `O=C(CSc1nc2ccccc2c(=O)n1-c1ccccc1)N1CCc2ccccc2C1`?
Marburg entry inh: inconclusive; HCMV inh: -94*; HCV inhibitor: 13µM*; Lassa entry inh: 10µM*; FMDV inh: inconclusive

What do the screens show for `COc1ccccc1NC(=O)CC1Nc2ccccc2NC1=O` (centres undefined)?
Marburg entry inh: -8%; HCMV inh: 72; HCV inhibitor: 10µM*; Lassa entry inh: -1%; FMDV inh: -6%

How did CCS(=O)(=O)c1nc(S(=O)(=O)c2ccc(C)cc2)c(NCC(C)C)s1 do in these assays?
Marburg entry inh: 8%[46.1 µM]; HCMV inh: inconclusive; Lassa entry inh: -22%[46.1 µM]; FMDV inh: 47%

Results for O=c1cc(O)c2sc(Nc3cccc(C(F)(F)F)c3)nc2[nH]1 ?
Marburg entry inh: 2%; HCMV inh: -40; HCV inhibitor: 11%; Lassa entry inh: inconclusive; FMDV inh: -11%

Results for COc1ccc(OC)c2c1sc(=NC(=O)c1ccco1)n2C ?
HCMV inh: -6; HCV inhibitor: 7.9µM*; FMDV inh: -23%

How did CCCNC(=O)c1c(NC(=O)c2ccccc2)sc2c1CCC(C(C)(C)C)C2 (centres undefined) do in these assays?
Marburg entry inh: -3%[46.1 µM]; HCMV inh: -6; Lassa entry inh: -9%[46.1 µM]; FMDV inh: 1%

What do the screens show for `Cc1cccn2cc(-c3cccc(S(=O)(=O)N4CC(C)OC(C)C4)c3)nc12` (centres undefined)?
HCMV inh: -8; HCV inhibitor: 22%; FMDV inh: 4%

What do the screens show for `COc1ccc(S(=O)(=O)NCCc2cn3ccsc3n2)cc1`?
HCMV inh: inconclusive; Lassa entry inh: 3%[46.1 µM]; FMDV inh: 21%

What do the screens show for `Nc1ccc(C2(c3ccc(N)cc3)C(=O)Nc3ccccc32)cc1`?
Marburg entry inh: -13%; HCMV inh: -62*; HCV inhibitor: 1%; Lassa entry inh: -6%

Results for CCOc1ccc(NC(=O)c2cc3cc4cc(OC)ccc4nc3s2)cc1 ?
Marburg entry inh: -18%[46.1 µM]; HCMV inh: -28; Lassa entry inh: 23%[46.1 µM]; FMDV inh: -19%

How did CCOC(=O)c1ccc(N2C(=O)c3n[nH]c(-c4ccco4)c3C2c2cccc(OC)c2)cc1 (centres undefined) do in these assays?
Marburg entry inh: inconclusive; HCMV inh: -10; Lassa entry inh: inconclusive; FMDV inh: inconclusive

Results for COc1ccc(N2CCN(C(=O)NCc3ccc(OC)c(OC)c3)CC2)cc1 ?
Marburg entry inh: -10%[46.1 µM]; HCMV inh: -68*; HCV inhibitor: 7%; FMDV inh: 2%
